# Source: PubChem BioAssay AID1220 (Sanford-Burnham Center for Chemical Genomics, 2008)
# The campaign covered roughly 190,000 compounds. About 1,300 (0.68%) were called active. Shown is part of a subset that was picked to be rich in actives. Values without a mark were called inactive. No stated cut-off is given here; in the data, active means inhibition above about 50%; inactive means the rest.
# Target: Mannose-6-phosphate isomerase (Homo sapiens) (UniProt P34949)
# Assay: MPI inhibition at elevated mannose 6-phosphate – biochemical, fluorescence intensity, high mannose 6-phosphate, primary screen (AID 1220)
# Details: recombinant PMI enzyme, coupled fluorescence intensity; at 20 µM; active compounds read high
# Chain of Mannose-6-phosphate isomerase (Homo sapiens) (P34949 whole entry, looked up): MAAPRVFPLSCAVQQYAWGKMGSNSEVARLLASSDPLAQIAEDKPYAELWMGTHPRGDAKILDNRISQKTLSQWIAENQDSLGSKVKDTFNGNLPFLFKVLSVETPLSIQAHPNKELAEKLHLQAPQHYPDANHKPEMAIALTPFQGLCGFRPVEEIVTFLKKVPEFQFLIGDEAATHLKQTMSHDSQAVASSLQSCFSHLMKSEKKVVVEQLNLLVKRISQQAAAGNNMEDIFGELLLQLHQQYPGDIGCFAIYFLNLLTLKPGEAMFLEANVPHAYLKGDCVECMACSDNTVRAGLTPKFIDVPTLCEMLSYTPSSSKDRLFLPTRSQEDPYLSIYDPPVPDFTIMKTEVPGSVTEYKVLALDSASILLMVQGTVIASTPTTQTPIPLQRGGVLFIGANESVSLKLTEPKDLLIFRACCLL
row,SMILES,inhibition
1,CC1CCN(C(=S)Nc2ccc(F)cc2)CC1,-10.5%
2,Cc1ccc(C(=O)c2c[nH]cc2-c2ccccc2)cc1,4.1%
3,COC(=O)CC1C(=O)NCCN1Cc1cn(-c2ccc(C)cc2)nc1-c1cccc(C)c1 (stereo unspecified),52.9% (active)
4,O=[N+]([O-])c1cc(Cl)c(O)c2ncccc12,32.5%
5,CCC(C)C(=O)Nc1ccc(OC)cc1OC (stereo unspecified),5.6%
6,CCN(CC)c1ccc(NC(=O)c2ccccc2F)cc1S(=O)(=O)Nc1ccccc1OC,-13.8%
7,Cc1ccc(S(=O)(=O)NCc2nc3ccccc3[nH]2)cc1,5%
8,Cc1cc(NN)nc(NS(=O)(=O)c2ccccc2)n1,5%
9,COc1ccc(OC)c(-c2nc3cc4ccccc4cc3nc2-c2ccccc2)c1,10.1%
10,Cc1oc(/N=C/c2cccc3ccccc23)c(C#N)c1C,20.1%
11,COCCn1c(N)c(C(=O)Nc2sc3c(c2C(=O)OC)CCCC3)c2nc3ccccc3nc21,11.1%
12,Cc1sc(/N=C/c2c(O)ccc3ccccc23)c(C#N)c1C,-3.6%
13,O=C(N/C(=C/c1cccs1)c1nc2ccccc2[nH]1)c1ccccc1,-4.7%
14,N#Cc1c(NCCN)nc(NCc2ccccc2)c2c1CCN(Cc1ccccc1)C2,52.6% (active)
15,Cc1ccc2[nH]c(=O)c(C(c3nnnn3C3CCCC3)N3CCCc4ccccc43)cc2c1 (stereo unspecified),61.4% (active)
16,CCn1cc(C(=O)NCCCN2CCN(C)CC2)c(=O)c2cc(S(=O)(=O)N3CCc4ccccc4C3)ccc21,-2.9%
17,CCOc1cc(N2CCOCC2)c(OCC)cc1NC(=O)COC(=O)c1ccccc1C,11.5%
18,Oc1cc2c(cc1C(c1ccc(Cl)c(Cl)c1)N1CCCC1)OCO2 (stereo unspecified),59.9% (active)
19,O=C(N/N=C\c1ccc(-c2ccccc2[N+](=O)[O-])o1)C1COc2cc3ccccc3cc2O1 (stereo unspecified),65.2% (active)
20,O=C(CCN1C(=O)C2C3C=CC(C3)C2C1=O)Nc1ccccc1 (stereo unspecified),-8.2%
21,CC(=O)c1cc2c(C)cc(=O)oc2cc1O,11.3%
22,O=C(NCC(=O)N(c1cccnc1)C(C(=O)NC1CCCC1)c1ccccc1)c1ccco1 (stereo unspecified),-14.2%

row,SMILES,inhibition
1,Cc1nn(Cc2ccccc2)c(C)c1NC(=O)CCCn1nc(C)c([N+](=O)[O-])c1C,-2.1%
2,Nc1cc2c(cc1[N+](=O)[O-])OCCO2,7.1%
3,COc1ccc(CCNC(=O)CSc2nc3ccccc3o2)cc1,1.3%
4,O=C(c1ccccc1)c1cccc(NC(=O)c2ccc(Br)o2)c1,6.2%
5,O=c1[nH]c2ccccc2n2c(-c3ccncc3)nnc12,0.5%
6,COc1ccc(CCC(=O)NNC(=S)NCc2ccc(F)cc2)cc1,1.2%
7,CSc1ccccc1NC(=O)CO/N=C(\C)c1cc2ccccc2o1,14.6%
8,COc1ccc(OC)c2c1C(=O)c1ccccc1C2=O,-55.2%
9,CCOc1cc(NC(=S)NCCCN2CCOCC2)c(OCC)cc1NC(=O)c1cccc(F)c1,49.5%
10,COC(=O)c1ccc(NC(=O)Nc2ccccc2F)cc1,11%
11,CCN(CC)c1ccc(/C=N/NC(=S)NC)c(O)c1,21.9%
12,Cc1onc(-c2c(F)cccc2Cl)c1C(=O)N1CCCc2ccccc21,4.2%
13,O=C(CSCc1ccccc1)N/N=C/c1ccc(OCC(=O)N2CCCCC2)cc1,2%
14,Cc1ccc(NC(=S)Nc2cccc3cnccc23)c(C)c1,25.7%
15,Cc1ccc(C(=O)NC(=S)Nc2cccc(NC(=O)c3ccccc3)c2)cc1[N+](=O)[O-],0.9%
16,Cc1ccc(/C=C(/C#N)C(=O)NC(=O)Oc2ccccc2)cc1,3.4%
17,O=C(O)c1cn(Cc2cccnc2)c(=O)c2ccccc12,1.5%
18,CC(=O)n1cc([C@@H]2C=C(C(=O)NCc3ccccc3)O[C@H](OCCCCO)C2)c2ccccc21,50.3% (active)
19,CCOC(=O)/C(C#N)=C\c1ccc(OC)c(OC)c1,-3.6%
20,O=C(NO)c1cc(OCC(F)(F)F)ccc1OCC(F)(F)F,-2.8%
21,CCCCc1cc(=O)oc2cc(C)cc(O)c12,7.5%
22,COc1ccc2nc(NC(=O)Nc3cccc4ccccc34)sc2c1,58.6% (active)

row,SMILES,inhibition
1,COc1ccc(N2C(C(C)=O)=NN(c3ccccc3)C2c2cccs2)cc1 (stereo unspecified),10.7%
2,CCOC(=O)C1CCN(C(=S)Nc2cccc(C)c2C)CC1,52.8% (active)
3,O=C(N/N=C/c1cc(Br)c(Br)o1)C(O)c1ccccc1 (stereo unspecified),5.2%
4,COc1ccc(-n2cnc3cc([N+](=O)[O-])ccc32)cc1,3.2%
5,O=C(NC(c1ccccc1)c1ccccc1)C1(c2cccs2)CCOCC1,-1.3%
6,O=C(COc1ncnc2cc([N+](=O)[O-])ccc12)N(CCc1ccccc1)Cc1ccccc1,16.7%
7,CN1/C(=C/c2cc[n+](C)c3ccccc23)C=Cc2ccccc21,58% (active)
8,CC(C)n1nnnc1SCC(=O)NCc1ccc2c(c1)OCO2,-4.5%
9,COc1ccccc1NC(=O)c1cnc(Nc2ccccc2OC)c2ccccc12,6.4%
10,Oc1ccc(CCC2CCCCN2Cc2nc(C3CC3)no2)cc1 (stereo unspecified),5.5%
11,CCn1c(SCc2nc3sc(C(=O)O)c(C)c3c(=O)[nH]2)nnc1-c1ccc(Cl)cc1,-1%
12,CC1CCCCN1C(=O)C12CCC(C)(C(=O)C1)C2(C)C (stereo unspecified),48.1%
13,CN(C)c1ccc(C=Nc2ccccc2)cc1,-10.5%
14,Cc1cccc[n+]1C1C(c2ccc([N+](=O)[O-])cc2)C(C#N)=C(C(=C=[N-])C#N)NC1(O)C1CC1 (stereo unspecified),15.2%
15,C/C(=N\NC(=O)CNc1cccc(C)c1)c1ccc(Br)s1,14.6%
16,CCOC(=O)c1ccccc1N=N/C(C(C)=O)=C(/C)O,3.4%
17,Cc1nc2ccc(NC(=O)c3cc(S(=O)(=O)N4CCOCC4)ccc3C)cc2s1,5.6%
18,Nn1cnnc1N/N=C/c1ccc(Cl)c([N+](=O)[O-])c1,60.2% (active)
19,S=c1[nH]ncc2ccccc12,-67.9%
20,CC(=O)Nc1ccc(NC2=C/C(=N/S(=O)(=O)c3cccs3)c3ccccc3C2=O)cc1,54.1% (active)
21,CC(C)C(C)NC(=O)CN1C(=O)NC2(CCCc3ccccc32)C1=O (stereo unspecified),-2.2%
22,CC(=O)N1CC=C2C(C#N)=C(N)C(C#N)(C#N)C(CCc3ccccc3)C2C1 (stereo unspecified),14%
